Where “and” joins values, the source holds several entries; their conditions need not be identical. Identical values can stand only once. Records with an inconclusive call do not appear. Where a call stands in place of a potency, no number is given. More than one record can exist for a structure, and the calls need not agree. Calls of active or inactive are those of the source. Unless noted, the call rests on the fitted dose curve.
Columns and labels:
[1] = Nuclear factor erythroid 2-related factor 2/antioxidant responsive element (Nrf2/ARE) small molecule agonists: qHTS cell viability counter screen in human keratinocytes (AID 1919968; active means well fitted curve in the direction sought with a large enough effect in the repeat runs; an effect the other way counts as inactive or inconclusive; further: nearly all actives have a fitted effect of over 55% in size; further: potency means the concentration at half of the fitted maximal effect)
In short: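 KeratinoSens cells (HaCaT keratinocytes stably carrying an ARE-luciferase reporter) were seeded at 1,500 cells/well and rested 5 h at 37 C/5% CO2. They were then exposed to compounds in DMSO for 23 h. Viability was read by CellTiter-Fluor fluorescence after 1 h.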

[2] = Nuclear factor erythroid 2-related factor 2/antioxidant responsive element (Nrf2/ARE) small molecule agonists: luciferase reporter gene qHTS assay in human keratinocytes (AID 1919969); further: nearly all actives have a fitted effect of over 35% in size; further: potency means the concentration at half of the fitted maximal effect
[3] = biological target: Gonadotropin-releasing hormone receptor (Homo sapiens) (UniProt P30968); assay: Human gonadotropin-releasing hormone receptor (GnRHR) small molecule agonists, calcium flux assay in GnRHR-HEK293 cells (AID 1920063); further: nearly all actives have a fitted effect of over 35% in size; further: potency means the concentration at half of the fitted maximal effect
In short: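 HEK293 cells stably expressing human GnRHR were plated 18 h at 37 °C, loaded with calcium dye 1 h at 37 °C, then given compound in agonist mode; fluorescence (Ex/Em 480/540) read kinetically for 3 min at 1 s intervals.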

[4] = biological target: KiSS-1 receptor (Homo sapiens) (UniProt Q969F8); assay: Human kisspeptin (KISS1R) small molecule agonists, calcium flux assay in KISS1R-HEK293 cells (AID 1920064; active means well fitted curve in the direction sought with a large enough effect in the repeat runs; an effect the other way counts as inactive or inconclusive)
In short: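 HEK293 cells stably expressing human KISS1R were plated 18 h at 37 °C, loaded with calcium dye for 1 h at 37 °C, then given compound by pin tool. Fluorescence (Ex/Em 480/540) was read kinetically for 3 min.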

[5] = G protein-coupled receptor (GPCR) small molecule agonists, calcium flux assay: HEK293 wild type cell line counter screen (AID 1920065)
In short: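 Cells were plated and cultured 18 h at 37 C/5% CO2, then loaded with calcium dye for 1 h at 37 C. Compounds in DMSO were pin-transferred in agonist mode, and fluorescence (Ex/Em 480/540) was read kinetically for 3 min at 1 s intervals.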

[6] = p53 small molecule agonists, cell-based qHTS assay with human liver microsomes (AID 1963577);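 further: p53 response element beta-lactamase reporter cells with liver microsomes plus NADPH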
In short: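 16 h, 37 C exposure of p53RE-bla cells to compounds with human liver microsomes and NADPH (0.5 mg/mL final each); detection via LiveBLAzer mixture, 2 h dark at room temperature.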

[7] = p53 small molecule agonists, cell-based qHTS assay with rat liver microsomes (AID 1963578)
In short: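 With rat liver microsomes and NADPH present (0.5 mg/mL final each), p53RE-bla cells are treated with compound for 16 h at 37 C. LiveBLAzer detection mixture is then applied for 2 h at room temperature in the dark.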

[8] = p53 small molecule agonists, cell-based qHTS assay with human liver microsomes: qHTS cell viability counter screen (AID 1963579); further: nearly all actives have a fitted effect of over 45% in size; further: potency means the concentration at half of the fitted maximal effect
In short: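 In this multiplexed counter screen, the reporter plates were subsequently treated with CellTiter-Glo so that cell viability, reflected by luminescence, could be recorded for p53RE-bla cells dosed 16 h with compounds under microsomal activation (HLM and NADPH).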

[9] = p53 small molecule agonists, cell-based qHTS assay with rat liver microsomes: qHTS cell viability counter screen (AID 1963580); further: nearly all actives have a fitted effect of over 45% in size; further: potency means the concentration at half of the fitted maximal effect
In short: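 Intracellular ATP, by CellTiter-Glo luminescence, defines viability. HCT-116 p53RE-bla cells, 4,000 per well, were compound-treated in the presence of rat liver microsomes and NADPH for 16 h at 37 C.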

[10] = biological target: 5-hydroxytryptamine receptor 2A (Homo sapiens) (UniProt P28223); assay: 5-hydroxytryptamine receptor 2A (HTR2A) small molecule antagonists, cell-based qHTS assay (AID 1963586); further: nearly all actives have a fitted effect of over 45% in size; further: potency means the concentration at half of the fitted maximal effect
In short: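 Antagonist-mode intracellular calcium assay: DOI (4 nM) added after 5 min compound pre-incubation at room temperature to dye-loaded HTR2A-CHO cells. Fluorescence followed for 3 min, sampled every second.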

[11] = biological target: 5-hydroxytryptamine receptor 2A (Homo sapiens) (UniProt P28223); assay: 5-hydroxytryptamine receptor 2A (HTR2A) small molecule agonists, cell-based qHTS assay (AID 1963587); further: nearly all actives have a fitted effect of over 30% in size; further: potency means the concentration at half of the fitted maximal effect
In short: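 Kinetic calcium-flux fluorescence (2 min, 1 sec intervals) after compound addition in agonist mode. HTR2A-CHO cells were cultured 18 h, then dye-loaded 1 h at 37 C.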

[12] = biological target: Muscarinic acetylcholine receptor M1 (Homo sapiens) (UniProt P11229); assay: Cholinergic receptor muscarinic 1 (CHRM1) small molecule antagonists, cell-based qHTS assay (AID 1963588); further: nearly all actives have a fitted effect of over 40% in size; further: potency means the concentration at half of the fitted maximal effect
In short: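 CHRM1-CHO calcium-flux assay, antagonist mode. Cells were seeded 18 h, dye-loaded 1 h at 37 C and given compound for 5 min at RT, then acetylcholine was added at 50nM. FDSS fluorescence was read 3 min; 15 concentrations, three runs.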

[13] = cAMP Responsive Elements (CRE) small molecule agonists, cell-based qHTS assay (AID 1963590)
In short: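 CRE-bla HEK 293T cells in DMEM with 10% dialyzed FBS, NEAA, pyruvate and 25 mM HEPES were plated 18 h at 37 C/5% CO2, then exposed to compounds in DMSO for 3 h before LiveBLAzer B/G FRET substrate addition.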

[14] = cAMP Responsive Elements (CRE) small molecule antagonists, cell-based qHTS assay (AID 1963591; active means well fitted inhibition curve with a large enough effect in the signal ratio in the repeat runs, not every such curve was filed as active; the % refers to the signal ratio)
In short: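 CRE-bla HEK293T cells were plated 18 h at 37 °C/5% CO2, pinned with compound in DMSO, then stimulated with NKH477 at 0.25 uM final for 3 h. LiveBLAzer B/G FRET substrate was added and plates incubated 2 h at room temperature.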

[15] = biological target: Beta-2 adrenergic receptor (Homo sapiens) (UniProt P07550); assay: Adrenergic beta2 receptor (ADRB2) small molecule antagonists, cell-based qHTS assay (AID 1963592); further: series mostly up to about 92 µM; nearly all actives have a fitted effect of over 50% in size
In short: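 Cells (CHO, stable ADRB2 overexpression) incubated 18-20hr at 37C; compounds added from DMSO; agonist mix (1nM isoproterenol, 100uM IBMX, 25uM Ro-20-1724) added; 0.5hr RT; d2-cAMP and anti-cAMP-cryptate added; 1hr RT; 665/615 nm read.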

[16] = biological target: Beta-2 adrenergic receptor (Homo sapiens) (UniProt P07550); assay: Adrenergic beta2 receptor (ADRB2) small molecule agonists, cell-based qHTS assay (AID 1963593);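 further: CHO cells stably overexpressing human ADRB2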
In short: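 CHO cells stably over-expressing ADRB2 were plated overnight at 37C, then dosed with compounds plus a stimulation mix containing 100uM IBMX and 25uM Ro-20-1724 for 0.5hr at room temperature. cAMP was measured by HTRF competition, 1hr.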

[17] = biological target: D(2) dopamine receptor (Homo sapiens) (UniProt P14416); assay: Dopamine D2 receptor (DRD2) small molecule agonists, cell-based qHTS assay (AID 1963594); further: nearly all actives have a fitted effect of over 35% in size
In short: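 cAMP accumulation in DRD2-HEK293 cells measured by HTRF after 1 h detection; compounds added 10 min before NKH477 (200nM […]) forskolin-analogue stimulation, 30 min at room temperature, with Ro20-1724 present at 0.1 mM final.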

[18] = p53 small molecule agonists, cell-based qHTS assay: qHTS cell viability counter screen (AID 1963581); further: nearly all actives have a fitted effect of over 45% in size; further: potency means the concentration at half of the fitted maximal effect
In short: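 p53RE-bla HCT-116 cells were exposed to compounds for 16 h at 37 C; after the beta-lactamase FRET read in the same wells, CellTiter-Glo was added and luminescence (intracellular ATP) read after 30 min at room temperature.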

[19] = biological target: Muscarinic acetylcholine receptor M1 (Homo sapiens) (UniProt P11229); assay: Cholinergic receptor muscarinic 1 (CHRM1) small molecule agonists, cell-based qHTS assay (AID 1963589); further: nearly all actives have a fitted effect of over 35% in size
In short: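 CHO cells stably expressing human CHRM1, seeded 18 h at 37 C/5% CO2, dye-loaded 1 h at 37 C, then given compound in agonist mode; intracellular calcium fluorescence read kinetically at 1 s intervals. Fifteen concentrations, three independent runs.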

[20] = biological target: D(2) dopamine receptor (Homo sapiens) (UniProt P14416); assay: Dopamine D2 receptor (DRD2) small molecule antagonists, cell-based qHTS assay (AID 1963595; active means well fitted inhibition curve with a large enough effect in the signal ratio in the repeat runs, with a control signal flat; the % refers to the signal ratio; further: potency means the concentration at half of the fitted maximal effect)
In short: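 HEK293 cells stably expressing DRD2 were preincubated with 0.1 mM Ro20-1724, then with compound for 10 min at room temperature. Cells were stimulated with 200 nM NKH477 plus 12 nM quinpirole for 30 min, and cAMP was read by HTRF.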

Sequence of Muscarinic acetylcholine receptor M1 (Homo sapiens) (P11229 whole entry, looked up): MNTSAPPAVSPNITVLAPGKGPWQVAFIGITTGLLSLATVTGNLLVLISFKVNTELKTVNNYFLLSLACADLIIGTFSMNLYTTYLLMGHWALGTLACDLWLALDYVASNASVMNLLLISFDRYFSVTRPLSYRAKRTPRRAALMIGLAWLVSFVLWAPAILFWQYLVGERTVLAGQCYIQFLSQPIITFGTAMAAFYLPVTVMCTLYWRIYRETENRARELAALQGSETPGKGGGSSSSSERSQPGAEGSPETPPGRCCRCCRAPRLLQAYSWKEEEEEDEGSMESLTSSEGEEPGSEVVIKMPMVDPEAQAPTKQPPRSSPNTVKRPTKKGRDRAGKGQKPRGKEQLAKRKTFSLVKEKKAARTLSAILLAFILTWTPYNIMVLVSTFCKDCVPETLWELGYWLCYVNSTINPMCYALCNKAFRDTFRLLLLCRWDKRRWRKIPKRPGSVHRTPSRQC
Sequence of KiSS-1 receptor (Homo sapiens) (Q969F8 whole entry, looked up): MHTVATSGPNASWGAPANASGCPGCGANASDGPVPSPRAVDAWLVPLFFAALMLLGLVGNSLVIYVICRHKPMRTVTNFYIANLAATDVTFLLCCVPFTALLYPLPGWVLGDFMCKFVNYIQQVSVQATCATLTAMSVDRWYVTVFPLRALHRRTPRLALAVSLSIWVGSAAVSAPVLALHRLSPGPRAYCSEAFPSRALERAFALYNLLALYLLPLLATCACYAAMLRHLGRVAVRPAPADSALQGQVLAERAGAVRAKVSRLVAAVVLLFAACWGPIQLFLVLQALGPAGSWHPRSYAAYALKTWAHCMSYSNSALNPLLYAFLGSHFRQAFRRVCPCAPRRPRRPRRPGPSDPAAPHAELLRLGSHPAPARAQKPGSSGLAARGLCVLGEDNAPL
Sequence of D(2) dopamine receptor (Homo sapiens) (P14416 whole entry, looked up): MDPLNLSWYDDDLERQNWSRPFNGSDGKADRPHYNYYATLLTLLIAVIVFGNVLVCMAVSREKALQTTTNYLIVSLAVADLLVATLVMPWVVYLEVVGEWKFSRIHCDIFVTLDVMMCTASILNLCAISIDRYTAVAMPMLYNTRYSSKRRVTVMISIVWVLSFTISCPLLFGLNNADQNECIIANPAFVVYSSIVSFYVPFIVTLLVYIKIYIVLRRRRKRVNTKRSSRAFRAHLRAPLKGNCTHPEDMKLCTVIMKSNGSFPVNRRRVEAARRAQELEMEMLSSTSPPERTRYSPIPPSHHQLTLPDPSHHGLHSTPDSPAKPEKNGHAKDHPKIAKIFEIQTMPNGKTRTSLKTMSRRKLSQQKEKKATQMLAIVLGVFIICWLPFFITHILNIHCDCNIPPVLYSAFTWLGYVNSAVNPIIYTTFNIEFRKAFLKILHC
Sequence of Beta-2 adrenergic receptor (Homo sapiens) (P07550 whole entry, looked up): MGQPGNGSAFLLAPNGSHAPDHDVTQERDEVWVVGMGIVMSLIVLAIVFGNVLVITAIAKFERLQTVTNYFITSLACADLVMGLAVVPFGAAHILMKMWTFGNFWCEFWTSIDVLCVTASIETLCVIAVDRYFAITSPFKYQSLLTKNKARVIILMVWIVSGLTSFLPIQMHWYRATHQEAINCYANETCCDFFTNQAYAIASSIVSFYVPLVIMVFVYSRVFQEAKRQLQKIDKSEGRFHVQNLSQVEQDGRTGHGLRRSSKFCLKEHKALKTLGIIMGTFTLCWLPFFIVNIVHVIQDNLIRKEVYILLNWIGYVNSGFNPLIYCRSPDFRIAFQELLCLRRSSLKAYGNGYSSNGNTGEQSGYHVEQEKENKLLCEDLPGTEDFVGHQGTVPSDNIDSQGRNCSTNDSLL
Sequence of Gonadotropin-releasing hormone receptor (Homo sapiens) (P30968 whole entry, looked up): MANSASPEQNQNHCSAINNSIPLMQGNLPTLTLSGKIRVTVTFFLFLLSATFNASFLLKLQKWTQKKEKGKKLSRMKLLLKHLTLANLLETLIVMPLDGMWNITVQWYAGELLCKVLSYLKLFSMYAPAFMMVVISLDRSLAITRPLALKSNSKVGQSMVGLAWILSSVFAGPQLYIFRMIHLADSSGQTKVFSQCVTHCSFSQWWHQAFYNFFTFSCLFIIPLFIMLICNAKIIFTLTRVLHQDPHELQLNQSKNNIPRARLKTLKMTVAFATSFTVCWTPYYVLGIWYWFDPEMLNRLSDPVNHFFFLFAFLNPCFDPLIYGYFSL
Sequence of 5-hydroxytryptamine receptor 2A (Homo sapiens) (P28223 whole entry, looked up): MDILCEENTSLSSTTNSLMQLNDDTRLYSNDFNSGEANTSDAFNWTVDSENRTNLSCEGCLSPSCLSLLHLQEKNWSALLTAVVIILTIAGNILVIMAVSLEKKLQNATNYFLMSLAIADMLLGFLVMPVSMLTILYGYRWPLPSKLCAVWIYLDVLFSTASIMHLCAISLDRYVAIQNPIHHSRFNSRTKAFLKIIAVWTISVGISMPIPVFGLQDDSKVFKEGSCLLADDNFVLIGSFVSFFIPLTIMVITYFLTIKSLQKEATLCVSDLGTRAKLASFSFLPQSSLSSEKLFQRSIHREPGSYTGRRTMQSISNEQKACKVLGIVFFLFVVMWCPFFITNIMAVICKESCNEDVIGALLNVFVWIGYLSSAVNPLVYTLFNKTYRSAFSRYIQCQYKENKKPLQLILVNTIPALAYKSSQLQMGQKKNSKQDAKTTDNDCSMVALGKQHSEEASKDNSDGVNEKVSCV

| SMILES | Potency [1] | Potency [2] | Potency [3] | Potency [4] | Potency [5] | Potency [6] | Potency [7] | Potency [8] | Potency [9] | Potency [10] | Potency [11] | Potency [12] | Potency [13] | Potency [14] | Potency [15] | Potency [16] | Potency [17] | Potency [18] | Potency [19] | Potency [20] |
| --- | --- | --- | --- | --- | --- | --- | --- | --- | --- | --- | --- | --- | --- | --- | --- | --- | --- | --- | --- | --- |
| COc1ccc(OC)cc1 | inactive | inactive | inactive | inactive | inactive | inactive | inactive | inactive | inactive | inactive | inactive | inactive | inactive | inactive | inactive | inactive | inactive | – | – | – |
| O=C(CC(C(=O)OC1CCCCC1)S(=O)(=O)O)OC1CCCCC1 (stereo not drawn) | inactive | inactive | inactive | inactive | inactive | inactive | inactive | inactive | inactive | – | – | inactive | inactive | inactive | – | inactive | inactive | inactive | inactive | inactive |
| CCCCCCCCCCCCCCCC[N+](C)(C)Cc1ccccc1 | 28.2 µM (active) and 24.8 µM (active) and 26.6 µM (active) | inactive | inactive | inactive | inactive | inactive | inactive | 53 µM (active) and 33 µM (active) and inactive | 41.5 µM (active) and inactive | inactive and 11.6 µM (active) | 49.8 µM (active) | 0.41 µM (active) | – | – | inactive | inactive | inactive | 37 µM (active) | inactive | 55.5 µM (active) |
| CCc1nc(N)nc(N)c1-c1ccc(Cl)cc1 | inactive | inactive | 39.5 µM (active) | inactive | inactive | inactive | inactive | inactive | inactive | inactive | – | inactive | – | inactive | inactive | inactive | inactive | 13.1 µM (active) | inactive | inactive |
| NS(=O)(=O)c1cc2c(cc1Cl)NCNS2(=O)=O | inactive | inactive | inactive | inactive | inactive | inactive | inactive | inactive | inactive | – | – | – | inactive | inactive | inactive | inactive | inactive | inactive | – | inactive |
| CC1(C)[C@@H](O[C@H]2O[C@H](C(=O)O)[C@@H](O)[C@H](O)[C@H]2O[C@@H]2O[C@H](C(=O)O)[C@@H](O)[C@H](O)[C@H]2O)CC[C@]2(C)[C@H]3C(=O)C=C4[C@@H]5C[C@@](C)(C(=O)O)CC[C@]5(C)CC[C@@]4(C)[C@]3(C)CC[C@@H]12 | inactive | inactive | inactive | inactive | inactive | inactive | inactive | inactive | inactive | – | – | – | inactive | inactive | inactive | – | inactive | inactive | – | inactive |
| Cc1cnc(NC(=O)C2=C(O)c3ccccc3S(=O)(=O)N2C)s1 | inactive | inactive | inactive | inactive | inactive | inactive | inactive | inactive | inactive | – | – | – | inactive | inactive | inactive | inactive | inactive | – | – | inactive |
| C=CC(=O)NC(C)(C)CS(=O)(=O)O | inactive | inactive | inactive | inactive | inactive | inactive | inactive | inactive | inactive | inactive | inactive | inactive | inactive | inactive | inactive | inactive | inactive | – | inactive | inactive |
| O=c1c(-c2ccc(O)cc2)coc2cc(O)cc(O)c12 | inactive | inactive and 15 µM (active) | inactive | inactive | inactive | inactive | inactive | inactive | 16 µM (active) | – | – | – | inactive | – | inactive | – | inactive | inactive | – | inactive |
| C#C[C@]1(O)CC[C@H]2[C@@H]3CCC4=CC(=O)CC[C@@H]4[C@H]3CC[C@@]21CC | inactive | inactive | inactive | inactive | inactive | inactive | inactive | inactive | inactive | – | – | – | inactive | – | inactive | inactive | inactive | inactive | – | inactive |
| O=C1O[C@H](CO)[C@@H](O)[C@H](O)[C@H]1O | inactive | inactive | inactive | inactive | inactive | inactive | inactive | inactive | – | inactive | inactive | inactive | – | inactive | inactive | inactive | – | inactive | inactive | inactive |
| Cc1ccccc1C=O | inactive | inactive | inactive | inactive | inactive | inactive | inactive | inactive | – | inactive | inactive | inactive | inactive | inactive | inactive | – | inactive | inactive | inactive | inactive |
| CCCCN(CCCC)CCCC | inactive | inactive | inactive | inactive | inactive | inactive | inactive | inactive | – | inactive | inactive | – | inactive | inactive | inactive | inactive | inactive | inactive | – | inactive |
| CCOC(=O)/C=C\C(=O)OCC | inactive | inactive | inactive | inactive | inactive | inactive | inactive | inactive | – | inactive | inactive | inactive | inactive | inactive | inactive | inactive | inactive | inactive | inactive | inactive |
| NC(=S)NNC(N)=S | inactive | inactive | inactive | inactive | inactive | inactive | inactive | inactive | – | inactive | inactive | inactive | inactive | inactive | inactive | inactive | – | inactive | inactive | inactive |

Source: PubChem BioAssay (Tox21)
